Calls of active or inactive are those of the source. Rule for the calls: active = hit-call score of the fitted dose curve at least 0.9, where 1 is the maximum; inactive = score below 0.9.
How the values were obtained:
[1] = read-out: Thrombomodulin, THBD (gene 7056); assay: BSK_CASM3C_Thrombomodulin: BioMAP Diversity Plus: CASM3C Assay for Thrombomodulin Biomarker Activity (AID 2283051); details: primary human coronary artery smooth muscle cells; actives raise or lower the signal;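 note: thrombomodulin protein level measured by ELISA 24 h after dosing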
[2] = read-out: Tissue Factor, F3 (gene 2152); assay: BSK_CASM3C_TissueFactor: BioMAP Diversity Plus: CASM3C Assay for Tissue Factor Biomarker Activity (AID 2283052); details: primary human coronary artery smooth muscle cells; actives raise or lower the signal;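 note: cell surface tissue factor protein level read by ELISA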
[3] = read-out: Interferon-gamma inducible Protein 10 (IP10), CXCL10 (gene 3627); assay: BSK_hDFCGF_IP10: BioMAP Diversity Plus: hDFCGF Assay for Interferon-gamma inducible Protein 10 (IP10) Biomarker Activity (AID 2283053); details: primary human foreskin fibroblasts; actives raise or lower the signal
Outline: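 Primary human foreskin fibroblasts exposed to chemicals for 24 h. IP-10 measured by ELISA; changes fitted bidirectionally against DMSO baseline.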

[4] = read-out: Urokinase-type plasminogen activator receptor (uPAR), PLAUR (gene 5329); assay: BSK_CASM3C_uPAR: BioMAP Diversity Plus: CASM3C Assay for Urokinase-type plasminogen activator receptor (uPAR) Biomarker Activity (AID 2283054); details: primary human coronary artery smooth muscle cells; actives raise or lower the signal;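 note: cell-surface uPAR protein level quantified by ELISA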
[5] = read-out: Vascular cell adhesion molecule 1 (VCAM1), VCAM1 (gene 7412); assay: BSK_CASM3C_VCAM1: BioMAP Diversity Plus: CASM3C Assay for Vascular cell adhesion molecule 1 (VCAM1) Biomarker Activity (AID 2283055); details: primary human coronary artery smooth muscle cells; actives raise or lower the signal;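 note: VCAM-1 protein level quantified by ELISA on the cells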
[6] = read-out: Collagen III, COL3A1 (gene 1281); assay: BSK_hDFCGF_CollagenIII: BioMAP Diversity Plus: hDFCGF Assay for Collagen III Biomarker Activity (AID 2283056); details: primary human foreskin fibroblasts; actives raise or lower the signal
Outline: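 Human foreskin primary fibroblasts were exposed to test chemicals for 24 h, after which collagen III was quantified by ELISA. Activity was fitted bidirectionally against DMSO as negative control and baseline.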

[7] = read-out: Epidermal growth factor receptor (EGFR), EGFR (gene 1956); assay: BSK_hDFCGF_EGFR: BioMAP Diversity Plus: hDFCGF Assay for Epidermal growth factor receptor (EGFR) Biomarker Activity (AID 2283057); details: primary human foreskin fibroblasts; actives raise or lower the signal
Outline: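 Primary human foreskin fibroblasts (hDFCGF system), sampled 24 h after dosing; EGFR quantified by ELISA. Bidirectional fit relative to DMSO baseline; SRB total-protein staining in parallel cultures for cytotoxicity.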

[8] = read-out: Interleukin-8 (IL8), CXCL8 (gene 3576); assay: BSK_hDFCGF_IL8: BioMAP Diversity Plus: hDFCGF Assay for Interleukin-8 (IL8) Biomarker Activity (AID 2283058); details: primary human foreskin fibroblasts; actives raise or lower the signal
Outline: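 hDFCGF human dermal fibroblasts; 24 h chemical exposure; IL-8 by ELISA; bidirectional curve fit vs DMSO baseline; gain or loss of signal scored.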

[9] = BSK_hDFCGF_Proliferation: Cell Proliferation Assessment in the BioMAP Diversity Plus: hDFCGF Assay (AID 2283059); details: primary human foreskin fibroblasts;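 note: curves fitted for both rise and fall of signal versus DMSO baseline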
Outline: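 Primary human foreskin fibroblasts, sub-confluent; […]; 10% TCA fix, 0.1% SRB stain, A560 total protein. Gain/loss fitted bidirectionally vs DMSO control.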

[10] = read-out: Macrophage colony-stimulating factor (MCSF), CSF1 (gene 1435); assay: BSK_hDFCGF_MCSF: BioMAP Diversity Plus: hDFCGF Assay for Macrophage colony-stimulating factor (MCSF) Biomarker Activity (AID 2283060); details: primary human foreskin fibroblasts; actives raise or lower the signal
Outline: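 Human foreskin primary fibroblasts were treated with test chemical for 24 h, and M-CSF was then measured by ELISA. Data were fitted bidirectionally against DMSO as the negative control and activity baseline.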

[11] = BSK_hDFCGF_SRB: Viability Assessment in the BioMAP Diversity Plus: hDFCGF Assay (AID 2283061); details: primary human foreskin fibroblasts;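 note: cells exposed to compound for 24 h before the read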
Outline: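 Human foreskin primary fibroblasts were treated with compound and assessed 24 h after dosing. Total protein was measured by sulforhodamine B staining (0.1% SRB after 10% TCA fixation, 560 nm read) as a cytotoxicity marker, with bidirectional fitting against DMSO baseline.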

[12] = read-out: TIMP metallopeptidase inhibitor 1 (TIMP1), TIMP1 (gene 7076); assay: BSK_hDFCGF_TIMP1: BioMAP Diversity Plus: hDFCGF Assay for TIMP metallopeptidase inhibitor 1 (TIMP1) Biomarker Activity (AID 2283062); details: primary human foreskin fibroblasts; actives raise or lower the signal
Outline: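 Primary human foreskin fibroblasts in the hDFCGF system were dosed with compound for 24 h, then TIMP-1 was measured by ELISA. Activity was fitted bidirectionally relative to DMSO control; parallel SRB staining assessed cytotoxicity.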

[13] = read-out: Matrix Metallopeptidase 1 (MMP1), MMP1 (gene 4312); assay: BSK_hDFCGF_MMP1: BioMAP Diversity Plus: hDFCGF Assay for Matrix Metallopeptidase 1 (MMP1) Biomarker Activity (AID 2283064); details: primary human foreskin fibroblasts; actives raise or lower the signal
Outline: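 Primary human foreskin fibroblasts exposed to chemicals for 24 h; MMP1 measured by ELISA. Cytotoxicity tracked by SRB staining in parallel cultures; bidirectional fit relative to DMSO.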

[14] = read-out: Vascular cell adhesion molecule 1 (VCAM1), VCAM1 (gene 7412); assay: BSK_hDFCGF_VCAM1: BioMAP Diversity Plus: hDFCGF Assay for Vascular cell adhesion molecule 1 (VCAM1) Biomarker Activity (AID 2283065); details: primary human foreskin fibroblasts; actives raise or lower the signal
Outline: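 Primary human foreskin fibroblasts (hDFCGF system) were dosed with chemical and VCAM-1 was measured by ELISA 24 h later. Bidirectional curve fitting used DMSO as negative control and activity baseline.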

[15] = read-out: Plasminogen activator inhibitor-1 (PAI1), SERPINE1 (gene 5054); assay: BSK_hDFCGF_PAI1: BioMAP Diversity Plus: hDFCGF Assay for Plasminogen activator inhibitor-1 (PAI1) Biomarker Activity (AID 2283066); details: primary human foreskin fibroblasts; actives raise or lower the signal
Outline: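 Human foreskin fibroblast primary cells, 24 h chemical exposure; PAI-1 measured by ELISA. Bidirectional fitting relative to DMSO; parallel cultures stained with SRB for total protein to flag overt cytotoxicity.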

[16] = read-out: Intercellular Adhesion Molecule 1 (ICAM1), ICAM1 (gene 3383); assay: BSK_KF3CT_ICAM1: BioMAP Diversity Plus: KF3CT Assay for Intercellular Adhesion Molecule 1 (ICAM1) Biomarker Activity (AID 2283067); details: primary human keratinocytes with fibroblasts; actives raise or lower the signal
Outline: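 Human keratinocyte plus foreskin fibroblast primary co-culture was exposed to chemical for 24 h. ICAM-1 was then quantified by ELISA, and the data were fit bidirectionally against DMSO as the negative control and baseline.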

[17] = read-out: Interferon-gamma inducible Protein 10 (IP10), CXCL10 (gene 3627); assay: BSK_KF3CT_IP10: BioMAP Diversity Plus: KF3CT Assay for Interferon-gamma inducible Protein 10 (IP10) Biomarker Activity (AID 2283068); details: primary human keratinocytes with fibroblasts; actives raise or lower the signal
Outline: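 In a primary skin co-culture of keratinocytes and fibroblasts, IP-10 is quantified by ELISA at 24 h after dosing. SRB staining of parallel wells monitors overt toxicity. Curves are fitted both directions against DMSO.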

[18] = BSK_KF3CT_SRB: Viability Assessment in the BioMAP Diversity Plus: KF3CT Assay (AID 2283069); details: primary human keratinocytes with fibroblasts;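 note: fitted for both signal gain and loss against DMSO baseline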
Outline: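 Human keratinocyte and foreskin fibroblast co-culture exposed to chemical for 24 h. Total protein measured in parallel cultures by 0.1% sulforhodamine B staining after 10% TCA fixation, read at 560 nm; bidirectional fit relative to DMSO.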

[19] = read-out: Interleukin-1 alpha (IL1a), IL1A (gene 3552); assay: BSK_KF3CT_IL1a: BioMAP Diversity Plus: KF3CT Assay for Interleukin-1 alpha (IL1a) Biomarker Activity (AID 2283070); details: primary human keratinocytes with fibroblasts; actives raise or lower the signal
Outline: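 Primary human keratinocyte plus foreskin fibroblast co-culture, dosed and measured at 24 h in 96-well plates. IL-1a level quantified by ELISA; bidirectional fit relative to DMSO.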

Measured: AC50

Cc1c(COC(=O)[C@@H]2[C@H](/C=C(\Cl)C(F)(F)F)C2(C)C)cccc1-c1ccccc1
active: [1] 18.1 µM | [9] 16.9 µM | [10] 3.97 µM | [13] 3.23 µM
inactive: all other assays above

Cn1c(-c2ccccc2)cc(-c2ccccc2)[n+]1C
active: [6] 10.1 µM | [9] 5.37 µM | [10] 5.47 µM | [12] 20 µM | [17] 7.72 µM
inactive: all other assays above

CCCCC(C#N)(Cn1cncn1)c1ccc(Cl)cc1 (configuration not stated)
active: [4] 1.12 µM | [15] 7.4 µM | [17] 0.148 µM
inactive: all other assays above

O=c1n(Cl)c(=O)n(Cl)c(=O)n1Cl
active: [1] 12.7 µM | [3] 20 µM
inactive: all other assays above

CC(C)(C)C(=O)C(Oc1ccc(Cl)cc1)n1cncn1 (configuration not stated)
not listed: [9]
inactive: all other assays above

O=P(O)(O)CCCl
inactive: all assays above

CC(C)C1(C)N=C(c2ncccc2C(=O)O)NC1=O (configuration not stated)
inactive: all assays above

— PubChem BioAssay (EPA / NIEHS)
